# Screening results as filed in PubChem.
# mHTT CaM bind – disrupts binding of mutant huntingtin to calmodulin. P42858. AlphaScreen His-mHTT/GST-CaM binding, luminescence. inhibition, % at 15 µM. 3.6% of 190,000 active;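 also: 0% = both proteins with DMSO and 100% = one protein alone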
# Pf apPOL inh – Pf-apPOL DNA polymerase inhibition; Recombinant Pf-apPOL, molecular beacon fluorescence, 1.5 h; inhibition, % at 10 µM; 0.25% of 210,000 active; AID 1794808
# The depositor's hits bear a star; i = inactive; / = no result shown. A selection: hits, their analogues and other compounds. The true share with any hit is near 3.5%. Rule as the data show it: active = inhibition above about 50%; inactive = the rest.
SMILES,mHTT CaM bind,Pf apPOL inh
COc1ccc(-c2c(C)[nH]n3c(=O)cc(-c4ccc([N+](=O)[O-])cc4)nc23)cc1,53.2*,-3.0
COc1ccc(C2=NN(CCc3ccccn3)C(=O)C2)cc1,86.8*,-0.1
O=C(CSc1n[nH]c(=O)[nH]c1=O)c1ccc(Cl)cc1,-1.0,5.6
O=C(NCc1ccc2c(c1)OCO2)C1CC(=O)N(c2ccc3c(c2)CCN3C(=O)C2CC2)C1 (centres undefined),9.9,-0.8
COc1ccc(C2=NN(C(=O)CN3CCOCC3)C(c3ccccc3Cl)C2)cc1 (centres undefined),20.8,-4.8
COc1ccc(S(=O)(=O)Nc2ccc3oc(=O)sc3c2)cc1,6.0,-6.1
Cn1ncc(N2CCCC(C(=O)Nc3ccccc3)C2)cc1=O (centres undefined),-1.0,-0.1
COc1ccc(OC)c(NC(=O)c2c(NC(=O)CCC(=O)O)sc3c2CCCCC3)c1,53.7*,-8.4
COc1ccc(C)cc1NC(=O)C1c2ccccc2C(=O)N2CCc3ccccc3C12 (centres undefined),42.0,11.1
Cc1ccc(S(=O)(=O)N=C2C=C(Nc3cccc(C)c3)C(=O)c3ccccc32)cc1,82.0*,-1.5
CCN1CCN(c2ncc3c(n2)CCN(CCc2ccccc2)C3)CC1,96.6*,-6.6
Cc1ccccc1CSc1nc2c(cnn2-c2ccccc2)c(=O)[nH]1,-1.0,-1.1
Cc1ccccc1NC(=O)c1ccc(C)c(S(=O)(=O)Nc2cccc(C(=O)O)c2)c1,-3.2,-4.2
CC(C)c1ccc(-n2ccnc(NC(=O)Nc3ccccc3)c2=O)cc1,-0.1,-0.1
COc1ccc(C2C(=O)N(C3CCC(C)CC3)CC(=O)N2Cc2ccccc2Cl)cc1OC (centres undefined),15.0,-7.7
O=C1OC(c2ccc(-c3ccccc3)cc2)=N/C1=C/c1ccc2c(c1)OCO2,1.0,0.2
O=C(O)CN1C(=O)C(=O)c2ccccc21,3.0,1.8
O=C(NC1CC1)C1CCN(c2ncnc3c2oc2ccccc23)CC1,-2.8,-2.6
OCc1nc2ccccc2n1Cc1ccccc1,-0.5,1.0
COc1ccc(C2=NN(C(=O)CN3CCN(C)CC3)C(c3cccc(F)c3)C2)cc1 (centres undefined),53.8*,-1.4
NNc1ncnc2sc3c(c12)CCC3,99.8*,-3.4
CCC(=O)N1CCN(c2nc3c(s2)CC(C(=O)NCc2c(C)nn(C)c2C)CC3)CC1 (centres undefined),9.3,-4.8
COc1ccc(CNc2ccc3cn[nH]c3c2)cc1Br,70.7*,-5.3
Cc1ccc(CNC(=O)C2CCN(c3nn4c(=O)c5c(nc4s3)CCCC5)CC2)cc1,89.1*,2.9
Cc1ccccc1NC(=O)NC1CNC(=O)C1 (centres undefined),-6.5,-4.6
SMILES,mHTT CaM bind,Pf apPOL inh
COc1ccc(CCNC(=O)Cc2ccc(OC)c(OC)c2)cc1OC,/,-2.2
O=C(c1ccco1)N(CCN(Cc1ccccc1)C(=O)c1ccco1)Cc1ccccc1,-0.5,-7.5
CN(C)S(=O)(=O)c1ccc(C(=O)Nc2nc(-c3cccs3)cs2)cc1,13.2,-6.2
Cc1c(-c2noc(-c3ccccc3F)n2)nnn1Cc1cccc(F)c1,-9.3,1.8
COc1ccc(/C=C/C(=O)Nc2nc3n(n2)C(c2ccccc2)C=C(c2ccccc2)N3)cc1 (centres undefined),72.0*,-3.0
COc1cc(C(CCN2CCCCC2)c2c(OC)cc(OC)c3c(-c4ccccc4)cc(=O)oc23)cc(OC)c1OC (centres undefined),66.8*,-15.7
CN(C)c1cccc(OCc2noc(-c3cccc(Cl)c3)n2)c1,61.7*,-21.2
O=C(Cc1csc(Nc2ccccc2)n1)NCCC1=CCCCC1,11.5,-4.6
N#CC1=C(N)Oc2cc(O)ccc2C1c1ccc(Br)cc1 (centres undefined),26.6,-12.7
CCOc1ccc(C2C(=O)c3ccccc3C2=O)cc1,-3.9,-0.6
CC(=O)Nc1ccc(-c2noc(C3CCN(C(=O)C(C)Oc4ccccc4)CC3)n2)cc1 (centres undefined),14.8,-4.3
O=C(Nc1ccccc1)c1ccc(-c2nccnc2N2CCCCC2)cc1,-62.9,0.5
COc1cc(/C=C2\SC(=N)N(c3ccc(F)cc3)C2=O)ccc1O,9.0,4.4
COc1ccc(C(C)NC(=O)c2cc(NC(C)=O)cc3nc(C)ccc23)cc1 (centres undefined),53.5*,42.3
Cc1c(C)c2cc3c(-c4ccc(F)cc4)coc3cc2oc1=O,1.0,-3.3
COc1cccc(/C=C2\N=C(c3cc(OC)c(OC)c(OC)c3)OC2=O)c1,-2.0,-2.5
CC1=NN(c2ccccc2)C(=O)/C1=C/c1ccc(O)c(Br)c1,52.0*,6.3
OC(COCCC12CC3CC(CC(C3)C1)C2)CN1CCN(c2ccccn2)CC1 (centres undefined),36.7,2.3
Cc1ccccc1-c1noc(C2CCN(CC(=O)Nc3ccccc3Cl)CC2)n1,-3.2,0.6
O=c1c2c3c(sc2ncn1Cc1c(F)cccc1Cl)CCC3,-5.0,-3.8
